In the OligoGym collection one finds sensor-assay potency score (higher = more potent) data, which are given here for 40 sequences.
Note: reference of the scale not given here.

The first test deals with F2R. The experiment in a line: pooled miR-30 sensor sort-seq; sequence = guide strand. To be noted: shRNA.
TTATTCAGGTTACTAGAGCAGG returned a sensor-assay potency score (higher = more potent) of -0.622.

The sequence TATCACATTCTGCTTTGCCAGT had a sensor-assay potency score (higher = more potent) of -0.848.

In turn, TAGTACTAAGTCTTACCTCTTA came in with a sensor-assay potency score (higher = more potent) of -0.241.

TTTCATGGTCATTACCTCCTAG: the sensor-assay potency score (higher = more potent) was found to be 0.0335.

For the sequence TTACACATACATCACACTCTAT, the sensor-assay potency score (higher = more potent) was -0.0427.

With AAACACTAGAACTTCTACGCAC, the sensor-assay potency score (higher = more potent) was determined as 0.254.

Sequence TACACCACAGCCAGAAACCGGT returned a sensor-assay potency score (higher = more potent) of -0.606.

TTCCTGAGAAGAAATGACCGGG displayed a sensor-assay potency score (higher = more potent) of 0.496.

Sequence TTACTTGCCATCAACTGCCCAC showed a sensor-assay potency score (higher = more potent) of -0.043.

For TAAACTTTTCTTTTTAACCTCC, the sensor-assay potency score (higher = more potent) is 0.474.

As for TAATAGCTGATCTTAAAGGGGA, the sensor-assay potency score (higher = more potent) is -0.239.

In turn, TAATAACTTAAACCTTGCCGTC gave a sensor-assay potency score (higher = more potent) of -1.01.

The target of a further test is FABP1. Described as above. To be noted: shRNA.
For the sequence TTCCTGGCTCTGCAGTTGGTAC, the sensor-assay potency score (higher = more potent) was -1.83.

The sequence TTGTCTCCAGCTCACATTCCTC registered a sensor-assay potency score (higher = more potent) of -1.37.

For the sequence TATTGTCACCTTCCAACTGAAC, the sensor-assay potency score (higher = more potent) was -1.49.

The sequence ATTCTCTTGAAGACAATGTCAC showed a sensor-assay potency score (higher = more potent) of -0.0218.

Regarding TTATTGTCACCTTCCAACTGAA, the sensor-assay potency score (higher = more potent) is -0.686.

TTCCGGCAGACCGATTGCCTTC: the sensor-assay potency score (higher = more potent) is -1.36.

Turning to TGAACCACTGTCTTGACTTTCT, the sensor-assay potency score (higher = more potent) was -0.394.

TTTTGGATCACTTTGGACCCAG came in with a sensor-assay potency score (higher = more potent) of -0.408.

As to TTGAGTTCGGTCACAGACTTGA, the sensor-assay potency score (higher = more potent) was -0.0189.

Sequence TTTCCTGGCTCTGCAGTTGGTA returned a sensor-assay potency score (higher = more potent) of -0.913.

TCCAACTGAACCACTGTCTTGA registered a sensor-assay potency score (higher = more potent) of -0.148.

Turning to TCTTGAAGACAATGTCACCCAA, the sensor-assay potency score (higher = more potent) was 0.0461.

With ACTGTCTTGACTTTCTCCCCTG, the sensor-assay potency score (higher = more potent) was -0.45.

The sequence TTTGAAAGTTGTCACCAGTTTA came in with a sensor-assay potency score (higher = more potent) of -0.997.

TTTATTGTCACCTTCCAACTGA registered a sensor-assay potency score (higher = more potent) of 0.758.

AACCACTGTCTTGACTTTCTCC came in with a sensor-assay potency score (higher = more potent) of -0.372.

With TTTTGAAAGTTGTCACCAGTTT, the sensor-assay potency score (higher = more potent) was -0.569.

On to TTCCAACTGAACCACTGTCTTG, for which the sensor-assay potency score (higher = more potent) is -1.23.

TTTTTGAAAGTTGTCACCAGTT had a sensor-assay potency score (higher = more potent) of -0.333.

The sequence TTTGGATCACTTTGGACCCAGC had a sensor-assay potency score (higher = more potent) of -1.41.

Sequence TGAACTTGAAGTGCTTCCCATT had a sensor-assay potency score (higher = more potent) of -0.823.

Consider TTGAAGACAATGTCACCCAATG, for which the sensor-assay potency score (higher = more potent) is -1.17.

Consider TCGTTTTGGATCACTTTGGACC, for which the sensor-assay potency score (higher = more potent) is -1.43.

For a further test, the target named is FABP9. The description is as above. The following applies: shRNA.
In turn, TTACATTCCACTACCATTTTTT showed a sensor-assay potency score (higher = more potent) of -0.986.

Consider TATGGTGCTCTTTACTTTCCGG, for which the sensor-assay potency score (higher = more potent) was -0.345.

For TTCTTTTGATTGTTGTCTCTTT, the sensor-assay potency score (higher = more potent) was -0.11.

As to TTTCTTTTGATTGTTGTCTCTT, the sensor-assay potency score (higher = more potent) came out at 0.171.

The sequence AACACTAATAGTTACTGTCGGT showed a sensor-assay potency score (higher = more potent) of -0.48.
